Source: PubChem
Most compounds without a hit are left out; they make up all but 4.9% or so of the library.
NALP1 yeast inh – inhibitors of NALP1 inflammasome in yeast. S. cerevisiae NALP1/ASC/caspase-1 growth, X-gal OD620, 72 h. inhibition, % at 10 µM. actives 0.61% (n = 280,000); in the data active = inhibition mostly above about 24%, no sharp cut-off; inactive = mostly below about 32%
tim10-1 inh – inhibits growth of tim10-1 mutant yeast; S. cerevisiae tim10-1 ts strain growth, BacTiter-Glo, 24 h; inhibition, % at 20 µM; actives 2.2% (n = 330,000); AID 463190;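 active = inhibition of at least 40%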;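 note: mutant grown at 25 °C; 0% = DMSO wells with yeast and 100% = wells holding no yeast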
tim23-1 inh – tim23-1 yeast growth inhibition; S. cerevisiae tim23-1 growth, BacTiter-Glo luminescence, 24 h; inhibition, % at 20 µM; actives 1.3% (n = 330,000); AID 463212;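 active = growth inhibition of the mutant yeast at or above 50%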;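 note: temperature-sensitive mutant grown at 25 °C; plate controls were DMSO-treated mutant yeast for no effect and medium wells lacking yeast for full effect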
SKKanGAS inh – inhibitors of SKKanGAS S. pyogenes growth in kanamycin (SK-promoter or general growth effect). BacTiter-Glo, 6 h. inhibition, % at 7.5 µM. actives 1.3% (n = 300,000). AID 1662;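 active = mean replicate score, as percent of positive control median, at least 50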;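 note: strain carries kanamycin resistance gene driven by streptokinase promoter and grows in 40 µg/ml kanamycin; loss of luminescence reflects streptokinase promoter inhibition or plain growth inhibition; 0% = median of DMSO wells and 100% = positive control at its reference dose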
NALP3 yeast inh – NALP3 inhibition in yeast; Yeast reconstituted NLRP3/ASC/caspase-1, beta-gal luminescence, 24 h; inhibition, % at 10 µM; actives 0.39% (n = 330,000);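 active = inhibition of 50% or more; inactive = inhibition below 50%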;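 note: plate controls were induced DMSO wells for no effect and uninduced yeast grown without galactose for full effect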
TIM10 inh – TIM10 yeast growth inhibition. inhibition, % at 10 µM. actives 1.4% (n = 330,000). S. cerevisiae TIM10 strain growth, BacTiter-Glo luminescence, 24 h;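 active = inhibition of 40% or more at the single tested concentration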;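 note: wild-type TIM10 isogenic control strain grown at permissive 25 °C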
TIM10 conf – TIM10 yeast growth inhibition, confirmed; shares compounds with TIM10 inh; S. cerevisiae tim10 strain growth, BacTiter-Glo luminescence, 24 h; inhibition, % at 10 µM; actives 63% (n = 4,600); AID 463215;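 active = inhibition of yeast growth at or above a set limit in either of two replicates at 10 µM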;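 note: this counterscreen used the strain with wild-type TIM10; 0% = yeast with DMSO and 100% = medium wells lacking yeast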
* marks the source's active call; other numbers are inactive results; . = no result given.

SMILES	NALP1 yeast inh	tim10-1 inh	tim23-1 inh	SKKanGAS inh	NALP3 yeast inh	TIM10 inh	TIM10 conf
O=[N+]([O-])c1ccc(O)c(C2=NNC(c3ccccc3F)C2)c1 (configuration not stated)	-11	36	43	16	-5	50*	57*
O=c1c2cc(F)ccc2sn1-c1ccc(F)cc1	.	20	37	.	19	47*	57*
CCCOc1ccc(C2=NNC(c3cccs3)=Nc3ccc(OC)cc32)cc1	11	22	40	12	19	52*	39*
CCN(Cc1ccccc1)S(=O)(=O)c1c(C)[nH]c(C)c1C(=O)N1CCCC1	20	-7	-4	1	1	53*	-5
COC(=O)Cc1ccc(NC(=S)NCCSc2ccc(C)cc2)cc1	13	39	13	-8	24	55*	35*
CC(=O)c1ccccc1NS(=O)(=O)c1c(C)nn(-c2ccccc2)c1C	-1	32	48	-2	-2	47*	30
COc1cc2c(cc1OC)CN(S(=O)(=O)/C=C/c1ccccc1)CC2	19	25	22	0	5	4	.
Cc1ccnc(NC(=O)c2cccc(NC(=O)CC3SC(N4CCCCC4)=NC3=O)c2)c1 (configuration not stated)	.	-3	-3	.	10	5	.
CC(C)CN1C(=O)c2ccc(C(=O)Nc3ccccc3C(=O)O)cc2C1=O	-1	15	16	11	6	10	.
C1=C(c2cc3ccccc3cn2)CCCC1	.	1	35	.	21	2	.
CSc1ccccc1C(=O)Nc1cccc(C)c1	3	20	37	-5	31	44*	30
COc1ccc(C2=NN(C(N)=S)C(c3ccccc3)C2)cc1 (configuration not stated)	-4	31	33	6	22	41*	26
Oc1ccc(/C=N/Nc2ccnc3cc(Cl)ccc23)c(O)c1	.	5	7	0	20	47*	36*
Fc1ccc(-[n+]2nc(Nc3ccccc3)sc2-c2ccc(OCc3ccccc3)cc2)cc1	7	12	20	-2	17	3	.
COc1ccc(-c2oc3cccnc3c2C#CCO)cc1	-2	38	48	-9	19	31	.
O=C1Nc2ccc(Br)cc2C12NNc1ccccc1O2 (configuration not stated)	-26	22	-20	20	23	45*	69*
COc1ccc(NC(=S)NCc2ccccc2)c(OC)c1	2	10	-6	7	27	2	.
CCC(C)Sc1cccc(-c2nc3ccc(Cl)cn3c2NCc2ccccc2)c1 (configuration not stated)	.	22	20	37	26	9	.
c1ccc(OCCOCCN2CCN(C(c3ccccc3)c3ccccc3)CC2)cc1	25	29	14	13	17	43*	-4
Cc1cccc(C(=O)OC2CCOC2=O)c1O (configuration not stated)	5	-17	16	11	0	5	.
COc1ccc(-c2sc3ccc(N4CCOCC4)cc3c2C#CCCO)cc1	.	1	41	.	18	14	.
CCn1c(CNc2cccc(Cl)c2)nnc1SCc1ccccc1	-5	39	44	-8	2	41*	49*
C=CCc1c(C)nc(-c2ccccc2)nc1Nc1ccc(O)cc1	31	33	50	5	13	40*	31
COc1ccc2c(c1)C(=NO)c1cc(OC)ccc1-2	.	38	10	-17	44	45*	38*
Cc1ccccc1C(=O)NNC(=O)CCCCC(=O)NNC(=O)c1ccccc1C	.	-5	10	3	-1	6	.
O=C1c2ccccc2C(=O)C1c1nccc2ccccc12	-9	6	21	-3	15	49*	47*
CC(NC(=O)/C(C#N)=C/c1ccco1)c1ccccc1 (configuration not stated)	.	-5	6	3	-6	-26	.
CCOC(=O)c1sc2nc(CSc3ccccc3)nc(N3CCCN(C)CC3)c2c1C	12	0	4	-8	40	41*	30
Cc1cc(C)n(CC(=O)NNC(=O)CCNC(=O)c2ccccc2Cl)n1	.	-3	9	1	14	-1	.
